A short description of test [1]: liver-stage malaria parasite growth inhibition, primary screen, cell-based, HepG2, luciferase luminescence, HepG2 viability (AID 624349; in the data active = parasite load remaining mostly below about 12%, no sharp cut-off; inactive = mostly above about 10%;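 note: 100% = mean of DMSO negative control wells on the same plate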). The conditions noted are these: P. berghei liver stage in HepG2, luciferase luminescence, concentration not given here; parasite load remaining: stronger effect = lower value; viability: measured here: HepG2 viability without parasites.
Test [2] in a line: stimulators of nuclear beta-catenin in C2C12, primary screen, imaging, WNT3A-conditioned medium, mouse C2C12, NPC library (AID 1117326; in the data active = nuclear beta-catenin stimulation mostly above about 4.2%, no sharp cut-off; inactive = mostly below about 10%). The following applies: stronger effect = higher value.
Test [3] can be described thus: stimulators of insulin release from INS-1E, primary screen, cell-based, 5 mM glucose, NPC library (AID 1117329;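 active = compound raises insulin release from rat beta cells at 5 mM glucose, no numeric limit stated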). The following applies: rat INS-1E insulin secretion, at 10 µM, stronger effect = higher value.
Test [4] in a line: growth inhibition of GSK3B-pretreated HCT116 cells – cell-based, CellTiter-Glo, 0.2 to 20 µM (AID 1117336;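 active = compounds lowering colon cancer cell viability after pretreatment blocking the GSK3B kinase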). The following applies: HCT116 viability after GSK3B inhibitor, at 20 µM, stronger effect = higher value. For orientation: In ATP-based viability assays light output follows the ATP content of the culture.
The nature of test [5]: inhibition of endothelial tube formation, primary screen, imaging, VEGF stimulated, CD31 staining, tube area, NPC library (AID 1117340;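 active = compound that reduces growth-factor-driven endothelial tube area in a mixed cell culture, no cutoff stated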). The conditions noted are these: VEGF-stimulated ADSC/ECFC co-culture, at 10 µM, stronger effect = higher value.
Test [6] in a line: glucagon-like peptide 1 release enhancers, primary assay, NCI-H716 cell line, NPC library (AID 1117341;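 active = compound raises GLP1 secretion from the human gut endocrine cells, with no numeric limit stated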). The following applies: NCI-H716 cells, at 10 µM, stronger effect = higher value.
A short description of test [7]: HCT116 colon cancer cell growth inhibition, primary screen, CellTiter-Glo luminescence, NPC library (AID 1117342;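 active = compounds that lower survival of HCT116 colon cancer cells in the luminescence readout, no numeric limit stated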). The following applies: at 20 µM (top of the series).
The nature of test [8]: CellTiter-Glo luminescent readout of SW480 viability loss, NPC library primary (AID 1117343). The conditions noted are these: CellTiter-Glo luminescence; at 20 µM (top of the series) unless noted.
Test [9] is described as follows: decreased DLD-1 cellular survival, CellTiter-Glo luminescent readout, NPC compound collection, primary HTS (AID 1117346;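 active = compounds that lower survival of DLD-1 colon cancer cells in the luminescence readout, no cutoff given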). The following applies: DLD-1 viability, CellTiter-Glo luminescence; at 20 µM (top of the series).
The nature of test [10]: growth inhibition of DIPG glioma cells, dose response, cell-based, SU-DIPG-XVII, MIPE5.0, CellTiter-Glo, qHTS (AID 1347060; cut-off not given, nearly all actives have AC50 up to about 26 µM). The conditions noted are these: SU-DIPG-XVII viability, CellTiter-Glo ATP luminescence.
Test [11] is described as follows: growth inhibition of DIPG glioma cells, dose response, cell-based, SU-DIPG-XIII, MIPE4.0, CellTiter-Glo, qHTS (AID 1347061; cut-off not given, nearly all actives have AC50 up to about 37 µM;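 note: cells exposed to compound for 48 hours before readout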). The conditions noted are these: SU-DIPG-XIII viability, CellTiter-Glo ATP luminescence.
Test [12] is described as follows: growth inhibition of DIPG glioma cells, dose response, cell-based, JHH-DIPG-1, MIPE4.0, CellTiter-Glo, qHTS (AID 1347062; cut-off not given, nearly all actives have AC50 up to about 27 µM;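 for AC50: cells exposed to compound for two days before readout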). The conditions noted are these: JHH-DIPG-1 viability, CellTiter-Glo ATP luminescence.
Test [13] can be described thus: SU-DIPG-VI glioma cell viability, MIPE4.0 library, CellTiter-Glo luminescence, qHTS (AID 1347066; cut-off not given, nearly all actives have AC50 up to about 30 µM;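 note: cells exposed to compound for 48 hours before readout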). The conditions noted are these: CellTiter-Glo ATP luminescence.
A short description of test [14]: SU-DIPG-XXV glioma cell viability, MIPE5.0 library, qHTS (AID 1347068; cut-off not given, nearly all actives have IC50 up to about 30 µM). (In general: Quantitative high-throughput screening tests each substance at several concentrations.)
Test [15] is described as follows: sensitizers of A549 cells to miR-34 induction, primary screen, imaging, A549 dox-inducible miR-34, nuclei and caspase counts (AID 1347080;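 active = compounds whose cell count with miR-34 switched on is under 0.7 times the count with it off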). The following applies: A549 miR-34 inducible, Hoechst nuclei count, 48 h.
Test [16] in a line: survival rescue of mitochondrial mutant cells in low glucose, primary screen, MELAS cybrids, Rieske KO mouse fibroblasts, CellTiter-Glo (AID 1508586;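 active = mean z-score across replicates of 1.96 or higher in either the MELAS or the Rieske mutant cell line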;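 note: z relative to plate mean and SD of compound and empty wells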).
The nature of test [17]: viability rescue of complex I mutant cybrids, primary screen, cell-based, galactose medium, ATP luminescence (AID 1645843;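 active = z-score of at least 1.8 in each of two replicates, scored against plate mean and spread of sample wells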;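 note: positive z means more ATP and so rescue of galactose-driven cybrid death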). The conditions noted are these: complex I mutant cybrid cells, 72 h, stronger effect = higher value.
Test [18] in a line: viability loss in pontine glioma line – cell-based, SU-DIPG-XXV, MIPE5.0, CellTiter-Glo, qHTS, dose response (AID 1347065; cut-off not given, nearly all actives have AC50 up to about 26 µM;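 note: cells exposed to compound for 48 hours before ATP readout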). The following applies: CellTiter-Glo ATP luminescence.
Test [19] relates to Aerobactin synthetase IucA (Klebsiella pneumoniae). Nature of the test: IucA aerobactin synthetase inhibitors, biochemical, Tocris library, absorbance (AID 1345561; call rule not given here;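 note: 100% = enzyme without compound and 0% = no enzyme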). The following applies: purified IucA enzyme assay, absorbance (OD) read-out; stronger effect = lower value;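 tested at 8 µM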.
Setting [20] is: stronger effect = lower value, cell number ratio, induced over uninduced.
Where [21] appears, read: measured here: relative caspase fold change +Dox/-Dox.
Where [22] appears, read: measured here: total cells with miR-34 induction, stronger effect = lower value.
The mark [23] stands for this setting: measured here: total cells without miR-34 induction.
[24] abbreviates: MELAS cybrid survival, CellTiter-Glo 48 h, stronger effect = higher value.
Where [25] appears, read: Rieske KO mouse fibroblast survival, CellTiter-Glo 72 h.

What is called viability is a read-out of living cells in per cent, often relative to untreated cells. Usually AC50 stands for the concentration giving half of the maximal activity seen. Broadly, the remaining activity is the signal under treatment as a percentage of the control signal.

Several values for one entry are separate records, joined by “and”; a condition that tells them apart may be missing. Equal entries are not always repeated. Inconclusive results are not listed. Activity calls are given as the source filed them.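 Rule for the calls, unless noted: active = compounds that lower viability of the colon cancer cells in the luminescence readout, with no numeric limit stated; inactive = the rest.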

`CC(=O)[C@H]1CC[C@H]2[C@@H]3CC=C4C[C@@H](O)CC[C@]4(C)[C@H]3CC[C@]12C`: the parasite load remaining in test [1] is 90.8% (inactive) and 62.2% (inactive) and 6.53% (inactive). For the same molecule, the viability in test [1] was 110% and 79.4% and 65.5%. The nuclear beta-catenin stimulation in [2] (at 10 µM) was 3% (inactive); in test [2] (stimulation, at 2 µM), 1.6%. In addition, the insulin secretion stimulation in test [3] is -2% (inactive). The viability decrease in test [4] is 7.55% (inactive). Further, the tube area decrease in test [5] is 8.7% (inactive). For the same molecule, the GLP1 secretion stimulation in [6] was 1.9% (inactive). In addition, the inhibition of viability in test [7] is -2.4% (inactive). The viability decrease (inhibition) in test [8] was 82% (active); in test [9], 18.9% (inactive). Moreover, the result in [10], in [11], in test [12], in test [13] and in test [14] was inactive. In addition, the fold change was 0.857 (inactive) and 0.834 (inactive) in test [15] (setting [20]); 1.38 and 1.19 in test [15] (setting [21]). Moreover, the cell count in test [15] (setting [22]) is 8970 and 9160; in test [15] (setting [23]) it was 10500 and 11000. For the same molecule, the z-score in test [16] (setting [24]) was 0.44 (inactive) and 0.49 (inactive); in [16] (setting [25]), 0.646 and 0.0253; in test [17] it was -1.23 (inactive).

Consider `CCOC(=O)[C@H](CCc1ccccc1)N[C@H]1CS[C@H](c2cccs2)CN(CC(=O)O)C1=O`, for which the nuclear beta-catenin stimulation in test [2] (at 10 µM) is 0.9% (inactive); in test [2] (stimulation, at 2 µM), -0.9%. Also, the insulin secretion stimulation in [3] is 2% (inactive). Besides, in test [4], the viability decrease is -8.8% (inactive). The tube area decrease in [5] was -13.9% (inactive). Further, in [6], the GLP1 secretion stimulation was 4.1% (inactive). The inhibition of viability in [7] was -4.6% (inactive). Further, the viability decrease (inhibition) was -29% (inactive) in test [8] and 2.5% (inactive) in [9]. Moreover, the outcome in test [10], in test [18], in [13] and in test [14] was inactive. In addition, the concentration at half-maximal activity (AC50) in [11] is 14.8 µM (active); in [12], 0.59 µM (active).

As to `CC(C)OC(=O)C(C(=O)OC(C)C)=C1SC=CS1`, the nuclear beta-catenin stimulation is 1.3% (inactive) in test [2] (at 10 µM) and 0.1% in [2] (stimulation, at 2 µM). The insulin secretion stimulation in [3] was 0.3% (inactive). Besides, in test [4], the viability decrease was 3.95% (inactive). In test [5], the tube area decrease was 4.8% (inactive). Moreover, in test [6], the GLP1 secretion stimulation is 3.5% (inactive). In [7], the inhibition of viability was -0.1% (inactive). The viability decrease (inhibition) was 6.3% (inactive) in test [8] and 8.2% (inactive) in test [9]. Besides, the result in [10], in test [11], in test [12] and in test [14] was inactive. The fold change in [15] (setting [20]) is 0.9 (inactive); in test [15] (setting [21]) it was 0.974. For the same molecule, the cell count in test [15] (setting [22]) turned out to be 7660; in test [15] (setting [23]), 8520. Moreover, the z-score was -0.382 (inactive) in [16] (setting [24]) and 0.382 in test [16] (setting [25]).

As for `COc1ccc(CCN(C)CCCN2CCc3cc(OC)c(OC)cc3CC2=O)cc1OC`, the nuclear beta-catenin stimulation in test [2] (at 10 µM) is 1.2% (inactive); in test [2] (stimulation, at 2 µM), 0%. Also, the insulin secretion stimulation in test [3] is 10.7% (inactive). Moreover, in test [4], the viability decrease was -11.1% (inactive). The tube area decrease in test [5] is -12.6% (inactive). For the same molecule, the GLP1 secretion stimulation in test [6] is 7.6% (inactive). Besides, in test [7], the inhibition of viability is 7.5% (inactive). Moreover, the viability decrease (inhibition) in test [8] was -4.7% (inactive); in test [9], 12.1% (inactive). Also, the remaining activity in [19] is 98.9% (inactive). Also, the fold change was 0.903 (inactive) in [15] (setting [20]) and 1.41 in [15] (setting [21]). In addition, the results for the cell count in [15] (setting [22]) and in test [15] (setting [23]) were 8020 and 8880, respectively. In addition, the z-score in [17] is -0.34 (inactive).

The values above are taken from PubChem BioAssay.
